# Results filed as inconclusive are left out. Calls of active or inactive are those of the source. How the source made its calls: active means hit-call score of the fitted dose curve at least 0.9, where 1 is the maximum; inconclusive means response in the unintended direction; inactive means score below 0.9.
# Columns and labels:
# [1] = target: Estrogen receptor (Homo sapiens) (UniProt P03372); assay: NVS_NR_hER: NovaScreen (NVS) Nuclear Receptor Binding Assay for human Estrogen Receptor (ER) (AID 2283348)
# Sequence of Estrogen receptor (Homo sapiens) (P03372 whole entry, looked up): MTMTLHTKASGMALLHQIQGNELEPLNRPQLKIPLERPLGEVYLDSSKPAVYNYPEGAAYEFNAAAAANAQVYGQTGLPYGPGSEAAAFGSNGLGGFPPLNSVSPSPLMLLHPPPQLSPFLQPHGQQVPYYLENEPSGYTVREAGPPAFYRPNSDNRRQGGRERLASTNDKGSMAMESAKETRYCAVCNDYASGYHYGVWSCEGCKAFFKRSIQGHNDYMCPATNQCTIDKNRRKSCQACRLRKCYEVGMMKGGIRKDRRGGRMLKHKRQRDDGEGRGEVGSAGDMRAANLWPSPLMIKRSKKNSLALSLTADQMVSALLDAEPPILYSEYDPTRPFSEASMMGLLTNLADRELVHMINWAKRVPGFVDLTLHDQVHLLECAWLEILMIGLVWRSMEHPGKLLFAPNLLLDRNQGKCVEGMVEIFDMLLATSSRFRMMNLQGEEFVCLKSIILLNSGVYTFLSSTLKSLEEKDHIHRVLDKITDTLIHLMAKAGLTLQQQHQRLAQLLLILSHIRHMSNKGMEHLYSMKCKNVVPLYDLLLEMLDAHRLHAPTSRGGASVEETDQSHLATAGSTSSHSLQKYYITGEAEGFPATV
# Summary of the method: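 Cell-free MCF7-derived ER preparation, specific radioligand displaced by test compound, read by scintillation counting 18 h post-dosing. Duplicate single-point 25 uM screen, then concentration-response confirmation; DMSO baseline.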
# [2] = ACEA_ER_AUC_viability: ACEA Biosciences xCELLigence Real-Time Cell Analysis on Estrogen Receptor Agonism for Viability (AID 2283782);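 further: hit means loss of impedance signal meaning reduced cell growth or viability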
# Summary of the method: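 Viability endpoint: reduced impedance area under the curve relative to DMSO, recorded by real-time electrode sensing over ~80 h of continuous exposure. Duplicate plates of T47D in hormone-depleted medium; eight concentrations, 1:4 dilutions, 100 uM maximum.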
structure (smiles),measurement,setting,value
CCCN(CCC)c1c([N+](=O)[O-])cc(S(C)(=O)=O)cc1[N+](=O)[O-],outcome,[1],inactive
same,AC50,[2],50 µM (active)

# Source: PubChem BioAssay (EPA / NIEHS)
